Read-out in test [1]: TIMP metallopeptidase inhibitor 2 (TIMP2), TIMP2 (gene 7077)
The experiment in a line: BSK_KF3CT_TIMP2: BioMAP Diversity Plus: KF3CT Assay for TIMP metallopeptidase inhibitor 2 (TIMP2) Biomarker Activity (AID 2283071). To be noted: primary human keratinocytes with fibroblasts; actives raise or lower the signal. An outline of the steps: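 Cells: human keratinocytes co-cultured with foreskin fibroblasts. Treat with chemical, 24 h. Measure TIMP-2 by ELISA; fit curves bidirectionally vs DMSO baseline.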

Read-out in test [2]: Transforming growth factor beta 1 (TGFb1), TGFB1 (gene 7040)
The test can be described thus: BSK_KF3CT_TGFb1: BioMAP Diversity Plus: KF3CT Assay for Transforming growth factor beta 1 (TGFb1) Biomarker Activity (AID 2283072). The conditions noted are these: primary human keratinocytes with fibroblasts; actives raise or lower the signal. A digest of the protocol: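 Primary human skin cells (keratinocytes, foreskin fibroblasts) were co-cultured, exposed to test chemical and sampled at 24 h. TGF-b1 levels were measured by ELISA and fitted bidirectionally relative to DMSO.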

Read-out in test [3]: C-C motif chemokine 2 (Homo sapiens) (UniProt P13500)
The experiment in a line: BSK_KF3CT_MCP1: BioMAP Diversity Plus: KF3CT Assay for Monocyte Chemoattractant Protein 1 (MCP1/CCL2) Biomarker Activity (AID 2283073). The conditions noted are these: primary human keratinocytes with fibroblasts; actives raise or lower the signal. An outline of the steps: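 KF3CT skin co-culture (keratinocytes/foreskin fibroblasts), 24 h post-dose; MCP-1 by ELISA; gain/loss of signal fit bidirectionally vs DMSO baseline.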

Read-out in test [4]: Matrix Metallopeptidase 9 (MMP9), MMP9 (gene 4318)
The test can be described thus: BSK_KF3CT_MMP9: BioMAP Diversity Plus: KF3CT Assay for Matrix Metallopeptidase 9 (MMP9) Biomarker Activity (AID 2283074).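 For AC50: MMP9 protein level quantified by ELISA in the co-culture.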 The conditions noted are these: primary human keratinocytes with fibroblasts; actives raise or lower the signal. An outline of the steps: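 Human keratinocyte/foreskin fibroblast co-culture; compound added; 24 h; MMP-9 by ELISA; bidirectional fit vs DMSO baseline.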

Read-out in a further test: CD40, CD40 (gene 958)
The experiment in a line: BSK_LPS_CD40: BioMAP Diversity Plus: LPS Assay for CD40 Biomarker Activity (AID 2283076). To be noted: primary human HUVEC with PBMC; actives raise or lower the signal. An outline of the steps:
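ELISA readout of CD40 in HUVEC/PBMC co-culture (BSK_LPS system), 24 h post-dosing; bidirectional curve fit, DMSO baseline; parallel SRB total-protein staining for cytotoxicity.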

Read-out in test [5]: E-selectin (Homo sapiens) (UniProt P16581)
The experiment in a line: BSK_LPS_Eselectin: BioMAP Diversity Plus: LPS Assay for Eselectin Biomarker Activity (AID 2283077). The conditions noted are these: primary human HUVEC with PBMC; actives raise or lower the signal. A digest of the protocol: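 ELISA readout of E-selectin, 24 h post-dose, HUVEC + PBMC co-culture (LPS system). Gain or loss of signal vs DMSO baseline, bidirectional fit.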

Read-out in test [6]: Interleukin-8 (IL8), CXCL8 (gene 3576)
The experiment in a line: BSK_LPS_IL8: BioMAP Diversity Plus: LPS Assay for Interleukin-8 (IL8) Biomarker Activity (AID 2283078). The conditions noted are these: primary human HUVEC with PBMC; actives raise or lower the signal. A digest of the protocol: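 HUVEC + PBMC co-culture, LPS-activated; test chemicals dosed, IL-8 read by ELISA at 24 h. Bidirectional curve fit vs DMSO baseline (gain or loss of signal).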

The nature of test [7]: BSK_LPS_SRB: Viability Assessment in the BioMAP Diversity Plus: LPS Assay (AID 2283079).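 Note: total protein by sulforhodamine B absorbance as a cytotoxicity measure; measured one day after compound addition; fitted in both directions against DMSO so loss or gain of signal counts.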 To be noted: primary human HUVEC with PBMC. An outline of the steps:
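HUVEC + PBMC co-culture, LPS-stimulated; compound 24 h. 10% TCA fix, 0.1% SRB stain, A560. Bidirectional fit vs DMSO.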

Read-out in test [8]: Interleukin-1 alpha (IL1a), IL1A (gene 3552)
The experiment in a line: BSK_LPS_IL1a: BioMAP Diversity Plus: LPS Assay for Interleukin-1 alpha (IL1a) Biomarker Activity (AID 2283080). The conditions noted are these: primary human HUVEC with PBMC; actives raise or lower the signal. An outline of the steps:
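HUVEC/PBMC co-culture, LPS system; 24 h after dosing; IL-1a by ELISA; gain or loss of signal fitted bidirectionally vs DMSO baseline.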

Read-out in test [9]: urokinase plasminogen activator (uPA), PLAU (gene 5328)
The experiment in a line: BSK_KF3CT_uPA: BioMAP Diversity Plus: KF3CT Assay for urokinase plasminogen activator (uPA) Biomarker Activity (AID 2283075). To be noted: primary human keratinocytes with fibroblasts; actives raise or lower the signal. A digest of the protocol: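 ELISA readout of uPA, analyzed for signal gain or loss relative to DMSO, from a human primary keratinocyte–foreskin fibroblast co-culture measured 24 h after chemical treatment.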

As usually defined, the AC50 is the concentration at which the activity in the assay is half-maximal.

Activity calls are given as the source filed them. Rule for the calls: active = hit-call score of the fitted dose curve at least 0.9, where 1 is the maximum; inactive = score below 0.9.

E-selectin (Homo sapiens), sequence (P16581 whole entry, looked up): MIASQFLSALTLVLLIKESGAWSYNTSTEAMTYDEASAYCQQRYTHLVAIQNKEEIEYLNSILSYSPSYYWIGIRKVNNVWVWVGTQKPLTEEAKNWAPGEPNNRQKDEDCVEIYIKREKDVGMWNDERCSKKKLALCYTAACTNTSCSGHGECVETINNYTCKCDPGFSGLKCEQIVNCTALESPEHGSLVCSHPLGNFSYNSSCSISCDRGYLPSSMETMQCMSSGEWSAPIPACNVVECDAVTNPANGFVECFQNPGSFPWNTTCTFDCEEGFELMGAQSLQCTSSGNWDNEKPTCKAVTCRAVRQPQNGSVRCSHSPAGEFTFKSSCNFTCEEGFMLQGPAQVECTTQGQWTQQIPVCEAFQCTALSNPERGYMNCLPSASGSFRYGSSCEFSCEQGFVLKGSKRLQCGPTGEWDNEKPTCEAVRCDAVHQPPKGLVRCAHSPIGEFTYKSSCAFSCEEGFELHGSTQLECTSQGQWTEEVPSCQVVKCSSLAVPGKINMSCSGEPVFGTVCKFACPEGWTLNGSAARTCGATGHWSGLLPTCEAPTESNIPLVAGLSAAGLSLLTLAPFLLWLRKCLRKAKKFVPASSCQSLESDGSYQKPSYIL

With `CN(CCOc1ccc(CC2SC(=O)NC2=O)cc1)c1ccccn1` (stereo not given), the result in test [1], in test [3], in test [5], in [6], in test [7] and in [8] was inactive. Further, the half-maximal activity concentration (AC50) was 0.016 µM (active) in test [2]; 3.97 µM (active) in test [4]; 13 µM (active) with CD40, CD40 (gene 958).
Turning to `CC(=O)O[C@]1(C(C)=O)CC[C@H]2[C@@H]3C[C@H](C)C4=CC(=O)CC[C@]4(C)[C@H]3CC[C@@]21C`, the outcome is “inactive” in test [1]; “inactive” in test [2]; “inactive” in test [3]; “inactive” in test [4]; “inactive” in test [9]; “inactive” with CD40, CD40 (gene 958). Besides, the result in test [5], in test [6], in test [7] and in test [8] was inactive.
As for `O=C(O)C[C@H](O)C[C@H](O)/C=C/c1c(C2CC2)nc2ccccc2c1-c1ccc(F)cc1`, the outcome in test [1] is “inactive”; in test [2] it was “inactive”; in [3], “inactive”; in test [4] it was “inactive”; in the test with CD40, CD40 (gene 958) it was “inactive”. Also, the AC50 in [5] is 0.0822 µM (active); in test [6], 0.992 µM (active); in test [7], 0.256 µM (active).
Consider `C#C[C@]1(O)CC[C@H]2[C@@H]3CCC4=Cc5oncc5C[C@]4(C)[C@H]3CC[C@@]21C`, for which the AC50 was 3.28 µM (active) in [1], 3.97 µM (active) in test [4] and 6.65 µM (active) in test [7]. For the same molecule, the outcome in [2] was “inactive”; in test [3], “inactive”; with CD40, CD40 (gene 958) it was “inactive”; in test [5], “inactive”; in test [6], “inactive”; in [8], “inactive”.
Take `CCCCCCCCCCCCCCCCCC(=O)OCC(CC)CCCC` (stereo not given): the outcome in [1] is “inactive”; in test [2], “inactive”; in test [3], “inactive”; in [4], “inactive”; with CD40, CD40 (gene 958), “inactive”; in test [5], “inactive”. In addition, the outcome in test [6], in test [7] and in test [8] was inactive.
For `N#Cc1ccc(CC(=NNC(=O)Nc2ccc(OC(F)(F)F)cc2)c2cccc(C(F)(F)F)c2)cc1`, the AC50 in test [1] was 2.21 µM (active); in test [2], 0.463 µM (active). Further, the outcome is “inactive” in [3]; “inactive” in [4]; “inactive” with CD40, CD40 (gene 958); “inactive” in test [5]; “inactive” in test [6]; “inactive” in test [7]. The result in [8] was inactive.
Turning to `CC(=O)Nc1ccccc1O`, the outcome was “inactive” in test [1]; “inactive” in test [2]; “inactive” in test [3]; “inactive” in [4]; “inactive” in test [9]; “inactive” with CD40, CD40 (gene 958). The outcome in test [5], in test [6], in test [7] and in test [8] was inactive.
In the case of `c1ccc2c(c1)c1cccc3ccc4cccc2c4c31`, the outcome was “inactive” in test [1]; “inactive” in [3]; “inactive” in test [4]; “inactive” with CD40, CD40 (gene 958); “inactive” in test [5]; “inactive” in test [6]. Moreover, the result in test [7] and in test [8] was inactive. For the same molecule, in test [2], the AC50 was 0.0518 µM (active).
In the case of `CCc1c(C)cc(N)c(CC)c1N`, the outcome in test [1] is “inactive”; in test [2] it was “inactive”; in [3], “inactive”; in [4], “inactive”; in the test with CD40, CD40 (gene 958), “inactive”; in test [5], “inactive”. Further, the result in test [6], in test [7] and in test [8] was inactive.
Turning to `O=P(c1ccccc1)(c1ccccc1)c1ccccc1`, the outcome in [1] is “inactive”; in [2], “inactive”; in test [3], “inactive”; in test [4] it was “inactive”; with CD40, CD40 (gene 958), “inactive”; in [5], “inactive”. Moreover, the outcome in test [6], in test [7] and in test [8] was inactive.
On to `CCCCC(CC)COC(=O)/C=C\C(=O)OCC(CC)CCCC` (stereo not given), for which the outcome in test [1] was “inactive”; in test [2] it was “inactive”; in [3], “inactive”; in test [4] it was “inactive”; with CD40, CD40 (gene 958), “inactive”; in test [5], “inactive”. Also, the outcome in [6], in [7] and in test [8] was inactive.
Regarding `O=C1CCCCCCCCCCCCCCO1`, the AC50 in test [1] was 20 µM (active); in test [2], 20 µM (active); in [3], 12.5 µM (active). The outcome in test [4] was “inactive”; in test [9], “inactive”; in the test with CD40, CD40 (gene 958), “inactive”; in test [5], “inactive”; in test [6], “inactive”; in test [7], “inactive”. In addition, in test [8], the outcome was inactive.

Source of the values: PubChem BioAssay (EPA / NIEHS).
